Source: PubChem (National Center for Advancing Translational Sciences (NCATS))
Marburg entry inh: Marburg virus entry inhibition. Marburg virus pseudotyped entry inhibition, cell reporter. Potency, µM (highest dose often 37.8 µM), for the others: top-dose activity change, negative = inhibition, hits mostly inhibitors. 300,000 tested, 1.8% active; calls by dose curve; tested in HEK293 cells; note: potency is the fitted concentration of half-maximal effect; % is set by controls: 0 for no effect and ±100 for the full control effect
CHX counter: counter-screen hit for Shiga toxin inhibitors, cycloheximide | 300,000 tested, 12% active | cell reporter, cycloheximide protein synthesis inhibition counterscreen | max response, %; in the data active = max response mostly above about 13%, no sharp cut-off; inactive = mostly below about 14%; note: read at 38.3 µM for the half of the compounds with a filed dose; 0% is about no effect
LASV entry inh: inhibitors of Lassa virus binding or cell entry | Lassa virus pseudotype entry inhibition, cell reporter | Potency, µM (highest dose often 37.9 µM), inactives show at the top dose activity change, negative = inhibition, usual class: inhibitors | 300,000 tested, 1.2% active | AID 540256; calls by dose curve; tested in HEK293 cells; note: potency is the fitted concentration of half-maximal effect; % is set by controls: 0 for no effect and ±100 for the full control effect; nearly all actives have a fitted effect of over 50% in size
Shiga inhibitor: inhibitors of Shiga toxin in Vero cells; Vero cells, Shiga toxin protein synthesis inhibition reporter; inhibition, % at 38.7 µM; 290,000 tested, 9.2% active; AID 2315; in the data active = inhibition mostly above about 28%, no sharp cut-off; inactive = mostly below about 43%; note: 0% is about no effect
* hit, by the source's call; i = inactive; ? = inconclusive; . = no result shown; [ ] = another dose, or the depositor's remark. Shown are actives, neighbours in structure and some others; about 12% of the full set was active somewhere.

SMILES | Marburg entry inh | CHX counter | LASV entry inh | Shiga inhibitor
Cc1ccc(C(=O)/C=C/Nc2ccc3c(c2)OCO3)cc1 | ? | 61* | ? | 164*
CCc1c(C(=O)NC2CCCCC2)[nH]c(C)c1C(C)=O | -27% | 5 | 9% | 14
O=C1C(=O)N(Cc2cccnc2)[C@@H](c2ccccn2)/C1=C(/O)c1ccc(F)cc1 | 22% | . | . | .
COc1cccc(C(=O)Oc2ccc(/C=N/Nc3ccc(C(=O)O)cc3)cc2OC)c1 | ? | 33* | ? | .
COCC1CCN(Cc2nc(-c3ccc4c(c3)OCO4)no2)C1 (stereo not given) | 14%[46.1 µM] | 39* | 8% | 67*
COc1ccc(NC(=O)c2oc3ccccc3c2NC(=O)Cc2coc3ccc(C)cc23)cc1 | 2%[46.1 µM] | . | -20%[46.1 µM] | .
Brc1cccc(Nc2nc(-c3cccnc3)cs2)c1 | -14% | 25* | ? | .
Cc1ccc2oc(-c3cccc(NC(=O)/C=C/c4cccc([N+](=O)[O-])c4)c3C)nc2c1 | 4% | 57* | -1% | 97*
CC(=O)Oc1ccc(OC(C)=O)c(SCCCCCN2CCOCC2)c1 | 16µM* | 7 | ? | 26
Cc1ccccc1OC1CCN(C(=O)c2cc(COc3ccccc3)on2)CC1 | 24% | 15 | ? | 12
O=C(c1cc(-c2ccc(Cl)c(Cl)c2)on1)N1CCCCCC1 | ? | 20* | 8%[46.1 µM] | 36*
CC1CCc2c(sc(NC(=O)CCCOc3ccc(C(C)(C)C)cc3)c2C(N)=O)C1 (stereo not given) | . | . | 3%[46.1 µM] | .
CN(C)c1ccc(/C=C/c2cc[n+]([O-])cc2)cc1 | -7% | 42* | . | 172*
COc1ccc(O[C@H]2C=C[C@@H](c3ccccc3)O[C@H]2COC(=O)CCC(C)=NOC[C@@H](O)COCc2ccco2)cc1 | 10%[14.2 µM] | . | 0%[14.3 µM] | .
Cc1ccc2nc(-c3ccc(N4C(=N)SC5CS(=O)(=O)CC54)cc3)sc2c1 (stereo not given) | ? | 46* | 16% | 126*
O=C(CSc1ccccn1)Nc1nc2ccc(Br)cc2s1 | 20% | 25* | 3% | 38
C/C(=N\Nc1nccnc1Cl)c1ccc(F)cc1 | ? | 33* | 5% | 85*
CCOC(=O)C(C)Sc1ccc2nnc(CCNS(=O)(=O)c3ccccc3)n2n1 (stereo not given) | . | 8 | 5%[46.1 µM] | 41
O=C(COc1ccc2ccccc2c1)N1CCN(C(=O)c2cccnc2)CC1 | 14% | 9 | ? | -9
O=C(N/N=C/c1ccco1)c1ccc(Br)o1 | -4% | 25* | 22% | 67*
CCC1CC=CC2C1C(=O)N(Cc1ccccc1)C2c1ccc(OC)c(Cl)c1 (stereo not given) | . | 6 | . | -2
Nc1c(-c2ccc(Cl)cc2)cnn1-c1cc(C(F)(F)F)cc(C(F)(F)F)c1 | ? | -1 | -6%[46.1 µM] | -9
Cc1cccc(-n2ncc3c(N4CCC(C)CC4)ncnc32)c1 | . | 68* | . | 95*
COC(=O)Cc1ccc(NC(=S)N2CCN(c3cc(Cl)ccc3C)CC2)cc1 | ? | -3 | -25% | 10
Brc1ccc(OCCN2CCOCC2)cc1 | ? | 15 | 2% | 23*
SMILES | Marburg entry inh | CHX counter | LASV entry inh | Shiga inhibitor
COC(=O)c1cc2ccsc2n1Cc1cc(=O)n2ccccc2n1 | 8% | 28* | 0% | 74*
CC(C)C(=O)Nc1cccc(C(=O)Nc2nnc(C(F)(F)F)s2)c1 | ? | . | -2%[46.1 µM] | .
COCCN(Cc1cc2cc(C)cc(C)c2nc1Cl)C(=O)Nc1ccccc1 | -14% | 16* | -6% | -13
COc1cc(/C=C2\OC(=O)c3c(OC)cccc32)ccc1O | 15%[46.1 µM] | 79* | -9% | 100*
N#Cc1cc2c(nc1SCC(N)=O)CCCCC2 | -6% | 18* | -25% | 107
Cc1cccc(COCC(Cc2ccccc2)N2CCN(C(=O)c3cccc(Cl)c3)CCC2=O)c1 (stereo not given) | -13% | -3 | 5.2µM* | -17
Cc1c(C(=O)O)cccc1-n1c(C)cc(/C=N/Nc2ccc([N+](=O)[O-])cn2)c1C | . | 32* | . | 71*
O=C1C[C@H]2CCCCC(=O)N3CC[C@@H](C1)[C@@H]23 | . | -5 | . | i
C=CCOc1ccc(/C=N/NC(=O)CN2CCCCC2)cc1OC | 8% | 1 | ? | -8
C[C@@H]1[C@@H](c2ccccc2)Cc2nc3ccccc3nc2C[C@H]1C(=O)N1CCCC1 | -15%[14.2 µM] | . | . | .
COc1cc2oc3ccccc3c(=O)c2cc1OC | . | 14 | . | 18
COC(=O)C1CN(C(=O)COc2ccc(C)cc2)c2ccccc2O1 (stereo not given) | 13% | 8 | 8% | 1
O=C(NCc1cccc(Cl)c1)C1CCCN(c2nn3cc(-c4ccc(F)cc4)nc3s2)C1 (stereo not given) | . | . | -6%[46.1 µM] | .
O=C(Nc1ccc(N2CCOCC2)c(Cl)c1)c1ccccc1F | 8% | 35* | -26% | 109*
COc1ccc(C(=O)N/C(=C\c2ccc3c(c2)OCO3)C(=O)Nc2cccc(C(=O)O)c2)cc1 | . | 9 | . | -6
CCCn1c(=O)c2sccc2n2c(CCCC(=O)Nc3ccc(Oc4ccccc4)cc3)nnc12 | . | . | -24%[46.1 µM] | .
O=C(NC1CCCCC1)C1CCN(S(=O)(=O)N2CCOCC2)CC1 | 6% | 2 | -1% | -7
Nc1nc(SCc2ccccc2Cl)ns1 | 11% | 17* | 2% | 58*
O=C(N/N=C/c1ccc2c(c1)OCO2)c1ccc(Br)o1 | ? | 81* | ? | 139*
COc1cccc(/C=N/Nc2nc(Nc3ccc([N+](=O)[O-])cc3)nc(N3CCCC3)n2)c1O | 2µM* | 11 | ? | 28
O=C(Nc1cccnc1)c1ccc(COc2ccccc2Br)o1 | ? | -2 | ? | 16
COc1ccc(Cl)cc1-c1nc(-c2ccncc2)no1 | 19% | 2 | 24% | 21
CCN(C(=O)c1cc2c(=O)n3ccccc3nc2n1C)C1CCCCC1 | . | 37* | . | 61*
O=C(O)/C=C/c1ccc(Oc2ncccn2)cc1 | . | -1 | . | 3
COc1ccc(C2N=C(N)Nc3nc4ccccc4n32)cc1 (stereo not given) | . | . | -33%[46.1 µM] | .
SMILES | Marburg entry inh | CHX counter | LASV entry inh | Shiga inhibitor
Cc1nc2ccccc2c(=O)n1N | 0% | -2 | 4% | 20
COc1cccc(CN2C(=O)c3ccccc3Sc3ccc(C(=O)NCCc4ccc(C)cc4)cc32)c1 | ? | . | -29%[46.1 µM] | .
COc1ccc(C2=C[C@H](c3cccc(OC)c3)n3nnnc3N2)cc1 | -14%[46.1 µM] | . | . | .
Cc1cc(C)cc(NC(=O)C(Cc2ccccc2)N2Cc3ccccc3C2=O)c1 (stereo not given) | . | . | 4%[46.1 µM] | .
CCOc1ccccc1Nc1nnc(SC(C)C(=O)Nc2nc(-c3ccccc3)cs2)s1 (stereo not given) | 3.5µM* | 2 | 6.3µM* | -1
CCOc1cccc(CN2CCN(CCCc3ccccc3)C(CCO)C2)c1O (stereo not given) | . | 2 | . | -7
CCCn1c(=O)c(Br)cn(-c2ccccc2C)c1=O | . | 6 | . | 12
C=CCOc1ccc(C2/C(=C(/O)c3ccc(OC)cc3)C(=O)C(=O)N2CCN2CCNCC2)cc1 (stereo not given) | 25%[46.1 µM] | 2 | 16%[46.1 µM] | 3
COc1cccc(OCc2cc(/C=N/Nc3ccc(C(=O)O)cc3)ccc2OC)c1 | -2% | 41* | . | 53*
Cc1ccc(-c2nc3ncccc3o2)cc1NC(=O)c1ccc(-c2ccc(Cl)cc2)o1 | ? | . | 8%[46.1 µM] | .
CC(=O)NCCNC(=O)c1ccc(CSc2ccc(Cl)cc2)cc1 | ? | 37* | 18%[46.1 µM] | 94*
O=C(Nc1ccccc1)N(C1=NCCCCS1)c1ccccc1 | -7% | 24* | 14% | 56
O=C(COc1ccccc1[N+](=O)[O-])NNC(=O)Nc1cccc2ccccc12 | . | 8 | . | -2
